# Compounds with a hit are over-represented: about 19% of the library has one in this group of screens.
# HT1080 IDH1KD tx: qHTS for induction of synthetic lethality in tumor cells producing 2HG: qHTS for the HT-1080-IDH1KD cell line | HT-1080 IDH1 knockdown viability, ATP luminescence, 48 h | Potency, µM (top dose mostly 46.1 µM), for the others: at the top dose activity, negative = toxicity, usual class: cytotoxic | 360,000 compounds, 2% hits | AID 686971, 2013;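 further: potency means the concentration at half of the fitted maximal effect; 0% = DMSO wells and -100% = cell-free medium wells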
#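 Viability of IDH1-knockdown HT-1080 fibrosarcoma cells was assessed by CellTiter-Glo after 48 h at 37 °C with titrated compound; concentration-effect curves were classified by fit quality and response size.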
# IL-1B inflam inh: qHTS for Inhibitors of Inflammasome Signaling: IL-1-beta AlphaLISA Primary Screen; 360,000 compounds, 4.7% hits; THP-1 LPS/ATP IL-1B secretion, AlphaLISA, 16 h; stronger effect = lower value; activity change, % at 57.5 µM; in the data active means activity change below about -50%; inconclusive means mostly about -30% to -49%
#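 THP-1 cells pretreated 1 hr with compounds (up to 57.5 uM final), then stimulated with LPS (250 ng/mL final) plus ATP (1.25 mM final); secreted IL-1B measured by AlphaLISA after 16 hr, decreased signal indicating inhibition.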
# HT1080NT lethal: qHTS for induction of synthetic lethality in tumor cells producing 2HG: qHTS for the HT-1080-NT fibrosarcoma cell line; AID 686970, 2013; 360,000 compounds, 1.6% hits; Potency, µM (series often up to 46.1 µM), without a hit: at the top dose activity, negative = less viability, actives largely listed as cytotoxic; HT-1080-NT fibrosarcoma viability, CellTiter-Glo ATP luminescence, 48 h;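 further: NT is the 2HG producing partner of a matched IDH1 knockdown line; potency means the concentration at half of the fitted maximal effect; 0% = DMSO-treated cells and -100% = media-only wells without cells; nearly all actives have a fitted effect of over 55% in size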
#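 HT-1080-NT; 750 cells/well; 5% FBS RPMI; 48 h compound, 37 degrees C; CellTiter-Glo luminescence; curve fitting and curve-class assignment.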
# DT40 TDP1 CPT: qHTS for Inhibitors of human tyrosyl-DNA phosphodiesterase 1 (TDP1): qHTS in cells in presence of CPT | chicken DT40 Tdp1-/-;hTDP1 cells + 20 nM CPT, ATP luminescence, 48 h | Potency, µM (series often up to 46.2 µM), for the others: top-dose activity change, negative = growth inhibition, usual class: inhibitors | 420,000 compounds, 12% hits; further: potency means the concentration at half of the fitted maximal effect; nearly all actives have a fitted effect of over 55% in size
#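 Cell growth measured by CellTiter-Glo luminescence after a minimum 48 h, 37 C compound exposure with 20 nM CPT in Tdp1-knockout DT40 cells stably expressing hTDP1, seeded 400/well; qHTS titration format.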
# TDP1 cell noCPT: qHTS for Inhibitors of human tyrosyl-DNA phosphodiesterase 1 (TDP1): qHTS in cells in absence of CPT; DT40 Tdp1-/- hTDP1 cells, no CPT, ATP luminescence, 48 h; Potency, µM (titrated, usually from 46.2 µM), for inactives: top-dose activity change, negative = growth inhibition, hits mostly inhibitors; 420,000 compounds, 15% hits; AID 686978, 2013; further: potency means the concentration at half of the fitted maximal effect; nearly all actives have a fitted effect of over 55% in size
#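 Growth kinetics read by CellTiter-Glo luminescence after ≥48 hr at 37 °C. Cells: DT40 Tdp1-/- stably carrying human TDP1, 400 per well, compound exposure in the absence of CPT (DMSO vehicle).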
# Active calls of the source: *; i = inactive; ? = inconclusive; . = not tested or not shown; [ ] = remark or other dose. Unless noted, the call rests on the fitted dose curve; in most records, active means well fitted curve in the direction sought with a large enough effect; inconclusive means small, poorly fitted or top-dose-only effect, or another doubt; inactive means no such curve, though single readings can be large; an effect the other way counts as inactive or inconclusive. Unless noted, on the % scale 0 is the no-effect control and ±100 the full control effect.
SMILES,HT1080 IDH1KD tx,IL-1B inflam inh,HT1080NT lethal,DT40 TDP1 CPT,TDP1 cell noCPT
CN(CC(=O)Nc1ccc(Cl)c(C(F)(F)F)c1)C(=O)c1ccc(S(=O)(=O)N2CCOCC2)cc1,10µM*,73,-24%[9.24 µM],4.6µM*,6.5µM*
COc1cc(F)c(C2=CC(=O)C[C@H](c3ccc(F)cc3)C2)cc1F,-7%,0,-13%,?,-17%
CC(C)C[C@H](NC(=O)c1nc[nH]c1C(=O)N(C)Cc1ccccc1)C(=O)OCc1ccccc1,-6%,42,-3%,?,?
CSc1nnc2c3cc(F)ccc3n(Cc3ccccc3)c2n1,-3%,-2,-2%,4%,-10%
O=C(NCc1cccc(Cl)c1)c1cccc(S(=O)(=O)N2CCCC2)c1,-2%,-8,0%,-21%,-20%
Cc1ccc(-n2c(-c3ccc(Br)cc3)c[n+]3c2CCc2ccc4cccnc4c2-3)cc1,4µM*,-105*,?,0.29µM*,0.29µM*
COc1cc2c(cc1OC)CC(=O)N(C)CC2,11%,0,24%,1%,1%
Cc1ccc(NC(=O)COC(=O)CSC(=S)N2CCOCC2)cc1C,20%,1,24%,9%,-6%
N#CCC(=O)NN,.,.,.,-3%,-15%
Cc1cc(=O)[nH]c(N/N=C/c2c(C)nn(-c3ccccc3)c2Cl)n1,-5%,-14,-1%,23µM*,23µM*
CCN(CC)CCCNc1nc2ccccc2c2[nH]c3ccc(OC)cc3c12,21µM*,-98*,?,5.2µM*,2.9µM*
OC(c1ccc(F)c(F)c1)c1nc(-c2cccs2)cs1 (configuration not stated),-4%,-12,-1%,?,?
OC(CNC1CCCCCC1)COc1cccc2ccccc12 (configuration not stated),?,-105*,21µM*,16µM*,13µM*
O=C(CCCc1ccccc1)NCCS(=O)(=O)N1CCN(c2ccccc2F)CC1,-13%,0,-12%,?,18µM*
CCC1(c2ccccc2)NC(=O)N(CC(=O)NNC(=O)COc2ccc(Cl)cc2C)C1=O (configuration not stated),-16%,-10,-1%,2%,6%
CCC(C)c1ccccc1N1CC(C(=O)Nc2cccc(S(=O)(=O)N3CCOCC3)c2)CC1=O (configuration not stated),1%,i,-2%,18µM*,18µM*
COc1cccc(Cn2c(=O)n(CC3CCC(C(=O)N4CCOCC4)CC3)c(=O)c3sccc32)c1 (configuration not stated),.,.,.,?,21µM*
CCC(=O)N1CCN(c2ccccc2NC(=O)COc2cc(C)ccc2C(C)C)CC1,?,-95*,?,16µM*,23µM*
COc1ccc(CCNC(=O)COc2nncc3ccccc23)cc1,6%,-28,4%,5%,20%
COc1ccc(/C=C/C(=O)Nc2cccc(S(=O)(=O)NC3=NCCCCC3)c2)cc1OC,-12%,-16,0%,15µM*,8.2µM*
Cc1csc(NC(=O)c2ccc3c(=O)n4c(nc3c2)CCCCC4)n1,1%,3,1%,-22%,?
CC1=C/C(=C/N(C)c2ccccc2)C(=O)S1,2%,-11,13%,21µM*,26µM*
OC(CNC1CCCC1)COc1ccccc1Br (configuration not stated),-11%,-6,-11%,-18%,?
c1coc(CNc2ncnc3c2nc2n3CCCC2)c1,.,.,.,-2%,-22%
CCOc1cccc(-c2nn(-c3ccccc3)cc2/C=C(/C#N)C(=O)NCCCn2ccnc2)c1,?,-99*,26µM*,?,?
SMILES,HT1080 IDH1KD tx,IL-1B inflam inh,HT1080NT lethal,DT40 TDP1 CPT,TDP1 cell noCPT
COc1ccc(C2C(C#N)=C3NC(=O)c4c(sc5c4CCCCC5)N3C3=C2C(=O)CC(C)(C)C3)cc1 (configuration not stated),?,-24,?,16µM*,23µM*
Brc1cccc(-c2nnc3sc(CNCc4ccco4)cn23)c1,-5%,-6,-5%,?,?
Cc1cccc(N2CC(C(=O)Nc3cccc(S(=O)(=O)N4CCCCC4)c3)CC2=O)c1C (configuration not stated),-14%,-51*,-22%[9.24 µM],18µM*,?
CC[C@]12c3[nH]c4ccc(Cl)cc4c3CCN1C(=O)[C@@H](CC(=O)NCCN1CCOCC1)C[C@@H]2C(=O)N1CCN(C(=O)c2ccco2)CC1,0%,-7,0%,-12%,-2%
CCCCNc1ccc2c3c(cccc13)C(=O)N(CCCC)C2=O,?,-22,?,26µM*,21µM*
COc1ccc2c(CN3CCCCCCC3)cc(=O)oc2c1,-12%,48,1%,?,?
Cc1nn(Cc2ccccc2)c2c1C(c1cccc(Cl)c1)C(C#N)=C(N)O2 (configuration not stated),?,62,-24%,23µM*,18µM*
C[C@@H](C(=O)NCCc1ccc(F)cc1)N1C(=O)N2CCc3c([nH]c4ccccc34)[C@@]2(C)C1=O,-22%,-9,-14%,12µM*,12µM*
CC1=NN(S(=O)(=O)c2ccc(Cl)cc2Cl)C(=O)c2ccccc2O1,-3%,6,-18%,16µM*,16µM*
Cc1ccc(C(=O)OCc2cc(=O)n3nc(CC(C)C)sc3n2)cc1,.,.,.,-26%,-6%
O=S(=O)(c1cccc(C(F)(F)F)c1)N1CCC(Oc2ccc(-n3cnnn3)cc2)CC1,.,.,.,5.8µM*,4.6µM*
CCOc1ccc(NC(=S)Nc2ccccc2C2(C)CC2)cc1,-20%,?,3%,?,8.2µM*
NS(=O)(=O)c1ccc(N=Nc2c(O)ccc3ccccc23)cc1,1%,-29,?,-13%,?
CC(=O)c1ccc(N2CCN(C(=O)C3CCN(S(=O)(=O)c4cccc5nonc45)CC3)CC2)cc1,.,.,.,?,23µM*
CCOC(=O)N1CCC(n2c(SCC(=O)NCc3ccccc3)nc3ccccc3c2=O)CC1,0%,-27,5%,23µM*,21µM*
CCOC(=O)c1c(NC(=O)CN2CCOCC2)sc2c1CCCC2,-3%,7,-1%,?,21µM*
CC(=O)NC12CC3CC(C1)CC(C(=O)OCC(=O)c1cc(C)n(C)c1C)(C3)C2,6%,-3,-1%,16µM*,?

# From PubChem BioAssay
